Bioassay records: PubChem BioAssay, National Center for Advancing Translational Sciences (NCATS)
In the library only some 12% were active in any assay of this set; here they are far more common.
BAZ2B inh: blocks human BAZ2B | AID 504333 | 360,000 compounds, 4.4% hits | AlphaScreen BAZ2B-H3K14Ac peptide displacement | Q9UIF8 | Potency, µM (top dose mostly 114 µM), without a hit: top-dose activity change, negative = inhibition, hits mostly inhibitors; note: % is set by controls: 0 for no effect and ±100 for the full control effect; nearly all actives have a fitted effect of over 60% in size
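AlphaScreen luminescence quantifies BAZ2B engagement of H3K14Ac peptide; the protein and biotinylated peptide are both at 50 nM final, buffer PBS pH 7.4 with 0.01% Tween-20, all steps at room temperature.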
HP1b chromo inh: inhibitors of HP1-beta chromodomain binding to methylated histone tails. AID 540317. 390,000 compounds, 0.56% hits. Potency, µM (series often up to 114 µM), for the others: at the top dose activity change, negative = inhibition, hits mostly inhibitors. AlphaScreen HP1-beta / biotin-H3K9me3 peptide binding; note: nearly all actives have a fitted effect of over 70% in size
Target sequence (P83916 whole entry, looked up): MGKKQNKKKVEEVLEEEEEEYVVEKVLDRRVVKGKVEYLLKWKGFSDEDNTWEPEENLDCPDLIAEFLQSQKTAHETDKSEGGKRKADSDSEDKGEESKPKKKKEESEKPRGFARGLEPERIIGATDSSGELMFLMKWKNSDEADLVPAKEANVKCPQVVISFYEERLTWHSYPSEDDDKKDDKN
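AlphaScreen: HP1-beta (50 nM) preformed 30 min with biotin-H3(1-18)K9me3 peptide (50 nM) in PBS pH 7.4, 0.01% Tween-20. Compound added for 30 min at RT, then streptavidin donor/nickel chelate acceptor beads (10 ug/mL) for 30 min.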
G9a inh: blocks human histone lysine methyltransferase G9a; G9a H3K9 monomethylation, AlphaScreen, 2 h; AID 504332; Q96KQ7; Potency, µM (doses to about 102 µM), for inactives: at the top dose activity, negative = inhibition, actives largely listed as inhibitors; 350,000 compounds, 8.8% hits; note: % is set by controls: 0 for no effect and ±100 for the full control effect; nearly all actives have a fitted effect of over 75% in size
Target sequence (Q96KQ7 913-1193 limits assumed): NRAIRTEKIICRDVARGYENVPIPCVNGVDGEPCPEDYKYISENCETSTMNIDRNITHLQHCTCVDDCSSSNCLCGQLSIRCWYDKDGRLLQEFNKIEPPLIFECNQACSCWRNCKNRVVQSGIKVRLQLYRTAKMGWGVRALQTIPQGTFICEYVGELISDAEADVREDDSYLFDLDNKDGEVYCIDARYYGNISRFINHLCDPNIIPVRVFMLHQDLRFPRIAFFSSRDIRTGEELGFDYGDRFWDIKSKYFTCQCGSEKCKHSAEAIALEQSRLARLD
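Compounds were preincubated with 20 nM G9a for 15 min, after which biotinylated H3K9 peptide (500 nM) and SAM (20 uM) started a 2 h room-temperature reaction. Monomethylated product was quantified by antibody-based AlphaScreen chemiluminescence.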
JMJD2A Tudor inh: inhibitors of human JMJD2A Tudor domain | O75164 | 390,000 compounds, 4.4% hits | AID 504339 | AlphaScreen JMJD2A-Tudor / H3K4me3 peptide binding | Potency, µM (highest dose often 114 µM), for inactives: at the top dose activity change, negative = inhibition, most hits filed as inhibitors; note: % is set by controls: 0 for no effect and ±100 for the full control effect; nearly all actives have a fitted effect of over 50% in size
Sfp PPTase inh: blocks B. subtilis Sfp PPTase activity | Q9F4F7 | Biochemical Sfp PPTase activity, qHTS | Potency, µM, inactives show largest response in the series, negative = inhibition, actives largely listed as inhibitors | 310,000 compounds, 3.5% hits | AID 1490;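 note: the enzyme is Sfp with the accession as filed and its product quenches rhodamine fluorescence; 0% = enzyme reaction without inhibitor and -100% = no enzyme wells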
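With Hepes-Na pH 7.6 buffer containing 10 mM MgCl2, Sfp (15 nM) modified BHQ-2-YbbR (12.5 uM) using rhodamine-CoA (5 uM). Two reads 30 minutes apart at 525/598 nm yielded each well's rate.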
L3MBTL1 inh: inhibitors of human L3MBTL1; 230,000 compounds, 0.66% hits; Potency, µM (highest dose often 57.1 µM), without a hit: at the top dose activity, negative = inhibition, usual class: inhibitors; Q9Y468; AlphaScreen L3MBTL1–H3K9me1 peptide binding; AID 485360; note: % is set by controls: 0 for no effect and ±100 for the full control effect; nearly all actives have a fitted effect of over 60% in size
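L3MBTL1 50 nM + b-AHA-H3(1-15)K9me1 75 nM, 30 min RT; compound added, 30 min RT; streptavidin donor/Ni-chelate acceptor beads 10 ug/mL each final, 30 min RT dark; AlphaScreen read.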
An asterisk follows results filed as active; ! = not active in a repeat; [ ] = another dose, or the depositor's remark. Calls come from the whole dose curve; as a rule, active = well fitted curve in the direction sought with a large enough effect; inconclusive = small, poorly fitted or top-dose-only effect, or another doubt; inactive = no such curve, though single readings can be large; an effect the other way counts as inactive or inconclusive. Potency is the fitted concentration of half-maximal effect.

What do the screens show for `CC(CCC(=O)O)C1CCC2C3CC[C@H]4CC(O)CC[C@@]4(C)C3CC[C@@]12C` (some centres not stated)?
G9a inh: -38.6%[2.33 µM]; Sfp PPTase inh: -13.1%

Results for CC(=O)OCC(=O)C1CCC2C3CC=C4CC(O)CC[C@@]4(C)C3CC[C@]12C (some centres not stated) ?
G9a inh: -23.3%[2.33 µM]; Sfp PPTase inh: 3.2%

How did Cc1ccccc1C(=O)Nc1sc2c(c1C(=O)O)CCC(C(C)(C)C)C2 (configuration not stated) do in these assays?
BAZ2B inh: inconclusive; HP1b chromo inh: -0.9%; G9a inh: 10µM*; JMJD2A Tudor inh: -34.9%

Results for COc1ccccc1N1CCN(Cc2ccccc2F)CC1 ?
BAZ2B inh: 44.7µM*; HP1b chromo inh: inconclusive; G9a inh: -44.2%[2.33 µM]; JMJD2A Tudor inh: 6.31µM*; Sfp PPTase inh: -22.7%

Results for Cc1c(C(=O)c2cccc3ccccc23)c2cccc3c2n1[C@H](CN1CCOCC1)CO3 ?
HP1b chromo inh: -9.0%; G9a inh: 11.2µM*!; JMJD2A Tudor inh: 56.2µM*; Sfp PPTase inh: 22.9%

How did COc1ccc(C(=O)NCCn2cc(SC(C)c3ccccc3)c3ccccc32)cc1OC (configuration not stated) do in these assays?
BAZ2B inh: inconclusive; HP1b chromo inh: 11.8%; G9a inh: -39.1%[59 µM]; JMJD2A Tudor inh: -28.4%

How did CN1CCCCC1c1cccnc1 (configuration not stated) do in these assays?
G9a inh: 41.0%[59 µM]; Sfp PPTase inh: -19.1%

Results for CC1=NNC(=O)C1Br (configuration not stated) ?
HP1b chromo inh: 14.1µM*; JMJD2A Tudor inh: 89.1µM*

Results for CCC(C)n1c(O)c(C(c2ccccn2)c2c(O)n(C(C)CC)c(=S)[nH]c2=O)c(=O)[nH]c1=S (configuration not stated) ?
BAZ2B inh: 35.5µM*; HP1b chromo inh: 29.3%; G9a inh: 11.2µM*; JMJD2A Tudor inh: inconclusive; Sfp PPTase inh: 50.1µM*; L3MBTL1 inh: -9.7%

What do the screens show for `O=c1c2cc(N3CCOCC3)ccc2[nH]c(=S)n1Cc1ccc(Cl)cc1`?
BAZ2B inh: -18.4%; HP1b chromo inh: 47.8%; G9a inh: 23.7%; JMJD2A Tudor inh: 9.0%; Sfp PPTase inh: 15.8µM*

How did O=c1[nH]c(=S)[nH]c(O)c1N=Nc1ccc(SC(F)F)cc1 do in these assays?
BAZ2B inh: -30.6%; HP1b chromo inh: -22.6%; G9a inh: 44.7µM*; JMJD2A Tudor inh: -25.0%; Sfp PPTase inh: -21.2%; L3MBTL1 inh: -12.9%

What do the screens show for `CCCCCCCCCCCCOCCOCCOCCOCCOCCOCCOCCOCCOCCO`?
G9a inh: -0.7%[12.7 µM]; Sfp PPTase inh: 70.8µM*

What do the screens show for `Cc1c(C(=O)c2ccc3ccccc3c2)c2cccc3c2n1[C@H](CN1CCOCC1)CO3`?
Sfp PPTase inh: -3.3%

Results for COc1ccc(N2CC(C(=O)NCc3ccco3)CC2=O)cc1 (configuration not stated) ?
BAZ2B inh: -12.6%; HP1b chromo inh: 25.4%; G9a inh: 17.8µM*; JMJD2A Tudor inh: inconclusive; Sfp PPTase inh: inconclusive; L3MBTL1 inh: -7.9%

What do the screens show for `c1ccc(C(c2ccccc2)c2cccnc2)cc1`?
HP1b chromo inh: 12.6%[57 µM]; JMJD2A Tudor inh: 6.9%

What do the screens show for `O=C1N=C(N2CCCCC2)SC1=C1CCCCC1`?
BAZ2B inh: -3.6%; HP1b chromo inh: 36.0%; G9a inh: 25.1µM*; JMJD2A Tudor inh: 2.9%; Sfp PPTase inh: -3.5%

Results for COc1ccccc1N1CCN(Cc2cccc(OC)c2O)CC1 ?
BAZ2B inh: 50.1µM*; HP1b chromo inh: 15.5%; G9a inh: 44.7µM*; JMJD2A Tudor inh: inconclusive; Sfp PPTase inh: 2.3%; L3MBTL1 inh: -7.6%

What do the screens show for `Cn1c(O)c(C(c2ccncc2)c2c(O)n(C)c(=S)n(C)c2=O)c(=O)n(C)c1=S`?
BAZ2B inh: -2.5%; HP1b chromo inh: 25.9%; G9a inh: inconclusive; JMJD2A Tudor inh: -35.9%; Sfp PPTase inh: 13.9%

What do the screens show for `CCCCC(=O)c1c(O)c2ccccc2oc1=O`?
BAZ2B inh: -11.5%; HP1b chromo inh: 18.7%; G9a inh: 44.7µM*; JMJD2A Tudor inh: inconclusive; Sfp PPTase inh: 5.9%; L3MBTL1 inh: 0.0%

How did c1ccc(-c2ccc(C(c3ccccc3)n3ccnc3)cc2)cc1 (configuration not stated) do in these assays?
BAZ2B inh: 25.1µM*; HP1b chromo inh: -27.9%; G9a inh: inconclusive; JMJD2A Tudor inh: 25.1µM*; Sfp PPTase inh: inconclusive; L3MBTL1 inh: -18.9%

What do the screens show for `O=C(CN1CCOCC1)c1ccc(Br)cc1`?
BAZ2B inh: -15.9%; HP1b chromo inh: 21.8%; G9a inh: inconclusive; JMJD2A Tudor inh: 79.4µM*; Sfp PPTase inh: -8.6%

Results for O=C(c1ccco1)N1CCN(C(=O)c2ccc(COc3ccc(Cl)cc3Cl)o2)CC1 ?
HP1b chromo inh: -19.8%; JMJD2A Tudor inh: 89.1µM*

How did Cn1c(O)c(C(c2ccccn2)c2c(O)n(C)c(=S)n(C)c2=O)c(=O)n(C)c1=S do in these assays?
BAZ2B inh: 5.01µM*; HP1b chromo inh: 6.5%; G9a inh: 3.98µM*; JMJD2A Tudor inh: 3.98µM*; Sfp PPTase inh: inconclusive; L3MBTL1 inh: -0.9%

How did COc1ccccc1N1CCN(Cc2ccccc2Cl)CC1 do in these assays?
BAZ2B inh: 35.5µM*; HP1b chromo inh: -45.2%; G9a inh: 14.1µM*; JMJD2A Tudor inh: 3.16µM*; Sfp PPTase inh: -17.7%

What do the screens show for `COc1ccc(NC(=O)CCc2nc(C3=CCN(Cc4cccc(Cl)c4)CC3)no2)c(OC)c1`?
BAZ2B inh: inconclusive; HP1b chromo inh: 0.5%[57 µM]; G9a inh: inconclusive; JMJD2A Tudor inh: inconclusive

How did Cc1ccc(NC(=O)C2CCN(C(=O)c3cnn(-c4ccccc4)c3-n3cccc3)CC2)cc1Cl do in these assays?
BAZ2B inh: -15.6%; HP1b chromo inh: -4.7%; G9a inh: -0.8%[59 µM]; JMJD2A Tudor inh: inconclusive

Results for O=C(Nc1sc2c(c1C(=O)Nc1ccc(Cl)cc1)CCCC2)c1cccs1 ?
BAZ2B inh: -1.9%; HP1b chromo inh: 23.6%; G9a inh: 20.8%[59 µM]; JMJD2A Tudor inh: -8.8%

Results for O=C(CN1CCOCC1)c1cccc2ccccc12 ?
BAZ2B inh: 50.1µM*; HP1b chromo inh: -25.6%; G9a inh: 3.16µM*; JMJD2A Tudor inh: 7.94µM*; Sfp PPTase inh: 39.8µM*; L3MBTL1 inh: -6.6%

Results for COc1ccc(NC(=O)CCc2nc(C3=CCN(Cc4cccc(Cl)c4)CC3)no2)cc1OC ?
BAZ2B inh: 50.1µM*; HP1b chromo inh: -4.5%[57 µM]; G9a inh: 28.2µM*; JMJD2A Tudor inh: 56.2µM*
